# Results: PubChem BioAssay
# A number with no mark means an inactive call. The rule behind the calls is not given here.
# Tested on: Aerobactin synthetase IucA (Klebsiella pneumoniae hvKP1)
# Test: Biochemical IucA enzyme inhibition primary screen of the Spectrum library (AID 1346200);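 note: 100% = wells without compound and 0% = wells lacking enzyme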
# Conditions: malachite green pyrophosphate, A620, at 8 µM, hits give low values
row,Compound,activity remaining
1,CCN(CC)C(C)CN1c2ccccc2Sc2ccccc21 (centres undefined),109%
2,C=CCSSSCC=C,91.6%
3,CCCCCCc1ccc(O)cc1O,124%
4,OC[C@H]1OC([S-])[C@H](O)[C@@H](O)[C@@H]1O.[Au+] (some centres undefined),109%
5,C/C=C/C(=O)N(CC)c1ccccc1C,112%
6,CC[C@H]1OC(=O)[C@H](C)[C@@H](O[C@H]2C[C@@](C)(OC)[C@@H](O)[C@H](C)O2)[C@H](C)[C@@H](O[C@@H]2O[C@H](C)C[C@H](N(C)C)[C@H]2O)[C@](C)(O)C[C@@H](C)C(=O)[C@H](C)[C@@H](O)[C@]1(C)O,117%
7,c1ccc(CC2=NCCN2)cc1,118%
8,CC(C)CCCC(C)C1CCC2C3C[C@@H](O)[C@@]4(O)C[C@@H](O)CC[C@]4(C)C3CC[C@]12C (some centres undefined),123%
9,O=c1cc(-c2ccc(O)cc2)oc2cc(O)ccc12,102%
10,CC1(C)C2CC[C@]3(C)C(C(=O)C=C4[C@@H]5C[C@@](C)(C(=O)O)CC[C@]5(C)CC[C@]43C)[C@@]2(C)CC[C@@H]1O (some centres undefined),126%
11,CC1(C)CC[C@@]2(C(=O)O)C(C1)C1=CCC3[C@@]4(C)CC[C@H](O)C(C)(C)C4CC[C@@]3(C)[C@]1(C)C[C@@H]2O (some centres undefined),99.8%
12,CC[C@@H](C(=O)C(C)[C@@H](O)[C@H](C)CCc1ccc(C)c(O)c1C(=O)O)C1OC(CC)(C2CC[C@](O)(CC)[C@H](C)O2)C[C@@H]1C (some centres undefined),111%
13,COCCCOc1cc(C[C@@H](C[C@H](N)[C@@H](O)C[C@H](C(=O)NCC(C)(C)C(N)=O)C(C)C)C(C)C)ccc1OC,107%
14,CCOC(N)=O,107%
15,CC(=O)/C(=C\c1ccccc1)CC(=O)O,98.6%
16,CCCCCc1c2c(cc(O)c1C(=O)O)OC(=O)c1c(cc(OC)cc1C(=O)CCCC)O2,121%
17,C=C1CC[C@H](O)C/C1=C/C=C1\CCCC2(C)C1CCC2C(C)CCCC(C)C (some centres undefined),113%
18,COc1cccc2c1C(=O)c1c(O)c3c(c(O)c1C2=O)C[C@@](O)(C(C)=O)C[C@@H]3O[C@H]1C[C@H](N)[C@H](O)[C@H](C)O1,75.3%
19,CCc1ccc2c(O)c3c(cc2c1C(=O)OC)C(=O)c1c(O)ccc(O)c1C3=O,115%
20,CN(C)CC/C=C1/c2ccccc2COc2ccccc21,99.3%

row,Compound,activity remaining
1,COc1ccc(-c2cc(=O)c3ccccc3o2)cc1,114%
2,Nc1nc2c(c(=O)[nH]1)NC(CNc1ccc(C(=O)N[C@H](CCC(=O)O)C(=O)O)cc1)=CN2,102%
3,COC(=O)C1=CO[C@@H](C)[C@@H]2CN3CC[C@@]4(C(=O)Nc5ccccc54)[C@@H]3CC12 (some centres undefined),107%
4,CC(=O)Oc1ccc2c(c1)CCC1C2CC[C@]2(C)C(=O)CCC12 (some centres undefined),99.1%
5,N#Cc1ccc2c(c1)N(CCCN1CCC(O)CC1)c1ccccc1S2,111%
6,CC(=O)O[C@H]1C[C@@H](OC(C)=O)C(C)(C)C2C[C@@H](OC(C)=O)[C@]3(C)C(CC[C@@]4(C)[C@H](c5ccoc5)OC(=O)[C@H]5O[C@]543)[C@]21C (some centres undefined),103%
7,COC(=O)[C@@H]1C(O)CC[C@H]2CN3CCc4c([nH]c5ccccc45)[C@@H]3C[C@@H]21 (some centres undefined),96.8%
8,COc1c(O)cc2oc3cc(O)c(CC=C(C)C)c(O)c3c(=O)c2c1CC=C(C)C,93%
9,CCOC(=O)C1=C(O)C(=O)N(Cc2ccccc2)C1,96.2%
10,COc1cc(NC(C)CCCN)c2ncccc2c1 (centres undefined),123%
11,C[C@]12CCC3c4ccc(O)cc4CCC3C1CCC2=O (some centres undefined),103%
12,CC(=O)N[C@@H](CC(C)C)C(=O)O,93.2%
13,CC(C)c1c(O)ccc2c1CCC1[C@@](C)(CO)CCC[C@]21C (some centres undefined),101%
14,COc1ccc(C(=O)O)c(O)c1OC,93.8%
15,S=c1nc[nH]c2nc[nH]c12,120%
16,COc1ccc2cc1Oc1ccc(cc1)C[C@H]1c3c(cc4c(c3Oc3cc5c(cc3OC)CCN(C)[C@@H]5C2)OCO4)CCN1C,115%
17,NCC1CCC(C(=O)O)CC1 (centres undefined),102%
18,CC(C)=CCc1c(O)cc2occ(-c3ccc4c(c3)OCO4)c(=O)c2c1O,114%
19,CC(=O)O[C@@H]1CC2C(C)(CC[C@H](O)C2(C)C)C2CC[C@]3(C)C(=CC(=O)O[C@H]3c3ccoc3)C21C (some centres undefined),95.5%
